{"source": "PubChem BioAssay (NCI)", "note": "This is part of a sample that, as a whole, favours compounds with a hit. Of some 83,000 tested, about 20% had one in any assay.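 Cells were grown in 96-well plates and exposed to the test compound at a single concentration for 48 hours; results are reported as percent growth, with values below 10 considered active.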 Unmarked numbers belong to inactive results. Active and inactive are the calls of the source."}
{"system": "LOX IMVI melanoma", "assay": "NCI-60 one-dose screen, 48 h (100 = growth as untreated, 0 = no growth, -100 = all killed)", "conditions": "10 µM unless noted"}
{"smiles": "COc1cc2c(c(OC)c1OC)C(=O)CC(c1cccc(NC(=O)c3ccccc3Br)c1)O2", "note": "(stereo not given)", "growth": "93.4%"}
{"smiles": "CC(C)(CO)N(CCO)CCO", "growth": "100%"}
{"smiles": "CC(=O)c1c(Nc2ccc(F)c(F)c2F)[nH]c2c(F)cc(F)cc2c1=O", "growth": "5.66% (active)"}
{"smiles": "C#CCOc1ccc2ncnc(Nc3cccc(NC(=O)CCl)c3)c2c1", "growth": "-68.1% (active)"}
{"smiles": "NNC(=S)N/N=C/c1ccccn1", "growth": "13.2%"}
{"smiles": "Clc1nn2c(Cn3cnc4c(NCc5ccccc5)ncnc43)nnc2c2ccccc12", "growth": "31.3%"}
{"smiles": "O=C(CN1C(=O)NC2NC(=O)NC21)N/N=C/c1ccc(Cl)cc1Cl", "note": "(stereo not given)", "growth": "103%"}
{"smiles": "COc1cccc(Nc2ccnc3[nH]c4ccc([N+](=O)[O-])cc4c23)c1", "growth": "52.2%"}
{"smiles": "O=C(O)C1CN(c2cccc(Cl)c2)N(c2cccc(Cl)c2)C1=O", "note": "(stereo not given)", "growth": "88.7%"}
{"smiles": "CN(C)c1ccc(/C=C/C(=O)c2ccc(Nc3nc(Nc4ccc(F)cc4)nc(Nc4ccc(Cl)cc4)n3)cc2)cc1", "growth": "75.6%"}
{"smiles": "COC(=O)c1nc(-c2ccccc2)oc1S(=O)(=O)N1CCC(C(N)=O)CC1", "growth": "63.7%"}
{"system": "SK-MEL-28 melanoma", "assay": "NCI-60 one-dose screen, 48 h (100 = growth as untreated, 0 = no growth, -100 = all killed)", "conditions": "10 µM unless noted"}
{"smiles": "NC(=O)c1c(NC(=O)c2ccc(Cl)cc2)sc2c1CCC(=O)C2", "growth": "99.2%"}
{"smiles": "Nc1c(C(=O)Nc2cccc3ncccc23)sc2nc3c(cc12)C(=O)CCC3", "growth": "49%"}
{"smiles": "CCOC(=O)c1cn2ncnc(Oc3ccc(NC(=O)NC4CC4)c(F)c3)c2c1C", "growth": "108%"}
{"smiles": "CCOC(=O)c1c2c(n3c1NCC3)-c1ccccc1C2=O", "growth": "103%"}
{"smiles": "CCCC(O)Cn1ncc(C(=O)OCC)c1NC(=O)NCc1cccc(F)c1", "note": "(stereo not given)", "growth": "97.8%"}
{"smiles": "O=C(CCC(=O)c1nc2ncccc2[nH]1)NN1C(=O)CSC1c1ccc(Cl)cc1", "note": "(stereo not given)", "growth": "109%"}
{"smiles": "COc1ccc2nc(Cl)c(/C=C/C(=O)c3ccc(NC(=O)CSc4nnc(-c5ccc(Cl)c(Cl)c5)n4-c4ccccc4)cc3)cc2c1", "growth": "107%"}
{"smiles": "CS(=O)(=O)Nc1cncc(-c2ccc3ncnc(Nc4ccc(F)c(Cl)c4)c3c2)c1", "growth": "42.7%"}
{"smiles": "Cc1ccc(-c2nc(C#N)c(S(=O)(=O)NCCO)o2)cc1", "growth": "70.7%"}
{"smiles": "O=C1OCC2=C1C(c1cccc(C(F)(F)F)c1)c1cc3c(cc1N2CCO)OCO3", "note": "(stereo not given)", "growth": "57.3%"}
{"smiles": "Cc1[nH]c(C(=O)Nc2cccc(OC3CCNCC3)c2)c(Cl)c1Cl", "growth": "-63.5% (active)"}
{"smiles": "O=C1/C(=C/c2ccc(Br)cc2)COc2ccc(O)c(O)c21", "growth": "22%"}
{"smiles": "CCN1C(=S)N(CC)C2C1NC(=S)N2/N=C/C=C/c1ccccc1OC", "note": "(stereo not given)", "growth": "54.5%"}
{"smiles": "COc1cc(-c2nc3occn3c2-c2ccnc(NCCCNS(=O)(=O)c3ccccc3)n2)ccc1F", "growth": "38%"}
{"smiles": "O=C(O)c1cccc(N/C=C/C(=O)c2cc3cc(Br)ccc3oc2=O)c1", "growth": "104%"}
{"smiles": "N#Cc1c(Nc2ccc(F)cc2)n[nH]c1-c1cccs1", "growth": "105%"}
{"smiles": "COc1ccc(C2C(C#N)=C(N)Oc3c2sc2c(Br)cccc32)cc1", "note": "(stereo not given)", "growth": "59.5%"}
{"smiles": "CCNc1nc(-c2ccc(F)cc2)c(C#N)c(=O)n1C", "growth": "77.5%"}
{"smiles": "CC12CCC(/C(=C/NNc3ccc([N+](=O)[O-])cc3[N+](=O)[O-])C1=O)C2(C)C", "note": "(stereo not given)", "growth": "83.5%"}
{"smiles": "S=c1[nH]c2cc(Cl)ccc2o1", "growth": "114%"}
{"smiles": "COc1cc2c3c(c1O)-c1ccccc1[C@@H]1OC(=O)N(CC2)[C@H]31", "growth": "118%"}
{"smiles": "CC(C)CSc1oc(-c2ccccc2)nc1S(=O)(=O)c1ccccc1", "growth": "115%"}
{"smiles": "C#CCOc1cccc(-c2ncc3cc(NC(=O)CCl)ccc3n2)c1", "growth": "53.9%"}
{"smiles": "Cn1c(=O)c2c(nc(NC3=NS(=O)(=O)c4ccccc43)n2Cc2ccccc2)n(C)c1=O", "growth": "107%"}
{"smiles": "COc1cc2c(c(OC)c1OC)C(=O)CC(c1cccc(NC(=O)c3ccccc3Br)c1)O2", "note": "(stereo not given)", "growth": "111%"}
{"smiles": "CC(C)(CO)N(CCO)CCO", "growth": "103%"}
{"smiles": "CC(=O)c1c(Nc2ccc(F)c(F)c2F)[nH]c2c(F)cc(F)cc2c1=O", "growth": "4.71% (active)"}
{"smiles": "C#CCOc1ccc2ncnc(Nc3cccc(NC(=O)CCl)c3)c2c1", "growth": "90.6%"}
{"smiles": "CCn1cc(C2=C(c3cn(C)c4ncccc34)C(=O)NC2=O)c2cccnc21", "growth": "90.7%"}
{"smiles": "NNC(=S)N/N=C/c1ccccn1", "growth": "56.3%"}
{"smiles": "Cc1ccc2nc(Cl)c(Cn3nnnc3SCc3ccccc3)cc2c1", "growth": "107%"}
{"smiles": "Clc1nn2c(Cn3cnc4c(NCc5ccccc5)ncnc43)nnc2c2ccccc12", "growth": "46%"}
{"smiles": "CN(C)c1ccc(/C=C2/C=C(c3ccccc3)OC2=O)cc1", "growth": "105%"}
{"smiles": "O=C(CN1C(=O)NC2NC(=O)NC21)N/N=C/c1ccc(Cl)cc1Cl", "note": "(stereo not given)", "growth": "109%"}
{"smiles": "COc1cccc(Nc2ccnc3[nH]c4ccc([N+](=O)[O-])cc4c23)c1", "growth": "65.7%"}
{"smiles": "COc1ccc(C/C(C)=C(/c2ccc(OCCN3CCCCCC3)cc2)c2ccc(OC(=O)NCc3ccccc3)cc2)cc1", "growth": "98.3%"}
{"smiles": "O=C(O)C1CN(c2cccc(Cl)c2)N(c2cccc(Cl)c2)C1=O", "note": "(stereo not given)", "growth": "93.1%"}
{"smiles": "CN(C)c1ccc(/C=C/C(=O)c2ccc(Nc3nc(Nc4ccc(F)cc4)nc(Nc4ccc(Cl)cc4)n3)cc2)cc1", "growth": "74.3%"}
{"smiles": "COC(=O)c1nc(-c2ccccc2)oc1S(=O)(=O)N1CCC(C(N)=O)CC1", "growth": "63.4%"}
